From the supplement of paper PMC10849652
About 7,900 targets were measured; listed, in parts, are those with a hit and a random draw of the rest. About 0.6% of all pairs of compound and target were hits. Unmarked numbers belong to inactive results.

Assays:
Test in all cases: log2 fold change, soluble protein after heating vs DMSO (PISA); higher = thermal stabilisation; K562 cells, 10 uM, 30 min; active = over 0.2 and 3.5 SD of the protein, either way, in both replicates (recomputed)
[1] = compound: COC1=CC=C(C=C1)CN2C=CC3=C2C=C(C=C3)C(=O)NO
Procedure, shortened: (§1)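 Soluble protein was quantified by TMTpro 16plex LC-MS/MS after channel sums were equalised. It was obtained as the supernatant after 21,000xg for 90 min from pooled aliquots of K562 cells (2×10^6 cells/mL, 10 μM compound, 30 min) heated for 3 min across 48°C-58°C and extracted in PBS with 0.5% NP-40 at 4°C. Thermal stability values are relative to control samples and come from duplicates. They are given as log2 fold changes.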

filanesib = compound: CON(C)C(=O)N1N=C(c2cc(F)ccc2F)S[C@@]1(CCCN)c1ccccc1 [filanesib]
Procedure, shortened: as §1

zotarolimus = compound: CO[C@H]1C[C@@H]2CC[C@@H](C)[C@@](O)(O2)C(=O)C(=O)N2CCCC[C@H]2C(=O)O[C@H]([C@H](C)C[C@@H]2CC[C@H](n3cnnn3)[C@H](OC)C2)CC(=O)[C@H](C)/C=C(\C)[C@@H](O)[C@@H](OC)C(=O)[C@H](C)C[C@H](C)/C=C/C=C/C=C/1C [zotarolimus]
Procedure, shortened: as §1

idasanutlin = compound: COc1cc(C(=O)O)ccc1NC(=O)[C@@H]1N[C@@H](CC(C)(C)C)[C@](C#N)(c2ccc(Cl)cc2F)[C@H]1c1cccc(Cl)c1F [idasanutlin]
Procedure, shortened: as §1

alisertib = compound: COc1cc(Nc2ncc3c(n2)-c2ccc(Cl)cc2C(c2c(F)cccc2OC)=NC3)ccc1C(=O)O [alisertib]
Procedure, shortened: as §1

[2] = compound: COc1cc2nc(-c3cc(F)ccc3O)nc(N[C@@H]3CNC[C@H]3C(C)(C)O)c2cc1OC
Procedure, shortened: as §1

gefitinib = compound: COc1cc2ncnc(Nc3ccc(F)c(Cl)c3)c2cc1OCCCN1CCOCC1 [gefitinib]
Procedure, shortened: as §1

[3] = compound: COc1cccc2cc(-c3nc([C@H]4CC[C@H](C(=O)O)CC4)n4ncnc(N)c34)[nH]c12
Procedure, shortened: as §1

lapatinib = compound: CS(=O)(=O)CCNCc1ccc(-c2ccc3ncnc(Nc4ccc(OCc5cccc(F)c5)c(Cl)c4)c3c2)o1 [lapatinib]
Procedure, shortened: as §1

pictilisib = compound: CS(=O)(=O)N1CCN(Cc2cc3nc(-c4cccc5[nH]ncc45)nc(N4CCOCC4)c3s2)CC1 [pictilisib]
Procedure, shortened: as §1

Chain of UniProt P02585 (P02585 whole entry, looked up): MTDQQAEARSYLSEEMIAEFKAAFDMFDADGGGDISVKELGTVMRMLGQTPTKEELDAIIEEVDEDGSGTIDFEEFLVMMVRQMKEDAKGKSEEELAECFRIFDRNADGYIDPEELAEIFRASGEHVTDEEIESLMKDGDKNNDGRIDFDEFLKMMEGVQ
Chain of UniProt O75717 (O75717 whole entry, looked up): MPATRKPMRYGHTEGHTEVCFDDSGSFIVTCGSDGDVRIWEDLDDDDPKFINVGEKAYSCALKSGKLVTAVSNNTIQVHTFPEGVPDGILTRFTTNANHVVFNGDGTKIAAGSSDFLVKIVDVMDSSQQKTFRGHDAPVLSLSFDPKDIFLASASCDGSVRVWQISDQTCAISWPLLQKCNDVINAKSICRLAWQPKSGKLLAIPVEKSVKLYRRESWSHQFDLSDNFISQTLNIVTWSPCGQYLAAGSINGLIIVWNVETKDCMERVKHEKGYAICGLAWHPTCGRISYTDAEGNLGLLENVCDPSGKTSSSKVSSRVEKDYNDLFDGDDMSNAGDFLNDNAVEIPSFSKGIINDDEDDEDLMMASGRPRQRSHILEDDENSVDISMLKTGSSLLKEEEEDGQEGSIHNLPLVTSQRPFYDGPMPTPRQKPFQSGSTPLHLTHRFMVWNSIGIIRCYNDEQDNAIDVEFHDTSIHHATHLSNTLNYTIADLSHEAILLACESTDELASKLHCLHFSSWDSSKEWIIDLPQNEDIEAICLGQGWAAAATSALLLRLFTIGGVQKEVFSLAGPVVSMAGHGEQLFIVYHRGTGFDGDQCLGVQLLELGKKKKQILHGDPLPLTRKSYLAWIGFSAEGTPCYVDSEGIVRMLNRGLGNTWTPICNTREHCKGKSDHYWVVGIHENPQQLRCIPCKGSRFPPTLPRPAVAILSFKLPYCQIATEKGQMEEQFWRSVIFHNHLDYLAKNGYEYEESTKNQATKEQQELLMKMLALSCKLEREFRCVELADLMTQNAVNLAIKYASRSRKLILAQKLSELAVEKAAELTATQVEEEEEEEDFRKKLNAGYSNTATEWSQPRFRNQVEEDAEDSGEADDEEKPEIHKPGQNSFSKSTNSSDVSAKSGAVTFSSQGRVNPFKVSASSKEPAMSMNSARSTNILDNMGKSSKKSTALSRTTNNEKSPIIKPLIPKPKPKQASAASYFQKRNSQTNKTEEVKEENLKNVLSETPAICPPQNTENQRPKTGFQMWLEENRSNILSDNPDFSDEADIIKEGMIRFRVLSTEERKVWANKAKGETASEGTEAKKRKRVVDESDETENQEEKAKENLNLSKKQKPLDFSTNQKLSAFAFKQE
Chain of UniProt Q96JC1 (Q96JC1 whole entry, looked up): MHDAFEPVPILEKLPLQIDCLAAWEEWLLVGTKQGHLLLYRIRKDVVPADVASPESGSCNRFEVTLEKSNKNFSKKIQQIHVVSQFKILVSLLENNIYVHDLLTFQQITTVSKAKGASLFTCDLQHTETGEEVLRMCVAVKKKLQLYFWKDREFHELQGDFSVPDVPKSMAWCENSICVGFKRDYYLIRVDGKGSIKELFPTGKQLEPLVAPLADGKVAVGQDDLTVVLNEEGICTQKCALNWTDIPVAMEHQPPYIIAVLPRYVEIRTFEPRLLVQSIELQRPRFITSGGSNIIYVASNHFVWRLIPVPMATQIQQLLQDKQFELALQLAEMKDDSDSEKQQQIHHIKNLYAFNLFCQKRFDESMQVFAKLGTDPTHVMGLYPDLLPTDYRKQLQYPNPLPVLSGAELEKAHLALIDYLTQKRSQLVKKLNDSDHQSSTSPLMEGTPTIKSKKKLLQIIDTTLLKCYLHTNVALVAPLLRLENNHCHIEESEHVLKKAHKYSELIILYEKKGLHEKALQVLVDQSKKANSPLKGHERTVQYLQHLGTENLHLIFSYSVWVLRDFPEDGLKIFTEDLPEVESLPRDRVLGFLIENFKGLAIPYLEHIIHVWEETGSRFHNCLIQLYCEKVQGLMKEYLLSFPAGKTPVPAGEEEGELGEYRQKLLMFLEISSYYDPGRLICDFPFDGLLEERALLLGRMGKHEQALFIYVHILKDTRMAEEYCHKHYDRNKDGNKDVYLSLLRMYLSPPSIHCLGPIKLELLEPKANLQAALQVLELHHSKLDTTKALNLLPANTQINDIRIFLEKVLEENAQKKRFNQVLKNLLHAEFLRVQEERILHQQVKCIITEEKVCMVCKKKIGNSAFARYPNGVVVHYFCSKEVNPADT
Chain of UniProt Q92973 (Q92973 whole entry, looked up): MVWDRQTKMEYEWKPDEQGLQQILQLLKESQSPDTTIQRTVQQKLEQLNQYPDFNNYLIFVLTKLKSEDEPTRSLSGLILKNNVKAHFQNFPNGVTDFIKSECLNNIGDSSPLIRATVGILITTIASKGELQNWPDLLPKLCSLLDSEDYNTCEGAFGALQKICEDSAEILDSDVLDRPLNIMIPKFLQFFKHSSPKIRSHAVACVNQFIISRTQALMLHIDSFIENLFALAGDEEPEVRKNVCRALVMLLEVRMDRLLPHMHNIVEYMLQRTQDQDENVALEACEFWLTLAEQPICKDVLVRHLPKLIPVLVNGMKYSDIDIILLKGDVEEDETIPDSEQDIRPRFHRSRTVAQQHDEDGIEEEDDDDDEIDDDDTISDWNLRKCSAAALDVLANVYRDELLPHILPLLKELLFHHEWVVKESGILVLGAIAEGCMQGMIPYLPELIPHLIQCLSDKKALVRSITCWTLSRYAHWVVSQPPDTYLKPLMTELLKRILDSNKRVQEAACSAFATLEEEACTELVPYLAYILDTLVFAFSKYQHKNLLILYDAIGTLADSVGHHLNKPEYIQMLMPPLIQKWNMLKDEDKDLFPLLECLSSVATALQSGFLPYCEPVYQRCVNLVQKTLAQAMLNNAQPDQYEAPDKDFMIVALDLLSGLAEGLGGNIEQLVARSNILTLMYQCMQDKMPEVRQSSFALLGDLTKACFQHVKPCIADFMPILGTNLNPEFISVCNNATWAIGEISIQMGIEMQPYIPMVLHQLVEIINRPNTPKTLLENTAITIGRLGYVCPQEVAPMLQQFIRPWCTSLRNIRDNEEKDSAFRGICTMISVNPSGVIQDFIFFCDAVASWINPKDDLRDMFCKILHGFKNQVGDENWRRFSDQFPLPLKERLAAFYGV
Chain of UniProt O14787 (O14787 whole entry, looked up): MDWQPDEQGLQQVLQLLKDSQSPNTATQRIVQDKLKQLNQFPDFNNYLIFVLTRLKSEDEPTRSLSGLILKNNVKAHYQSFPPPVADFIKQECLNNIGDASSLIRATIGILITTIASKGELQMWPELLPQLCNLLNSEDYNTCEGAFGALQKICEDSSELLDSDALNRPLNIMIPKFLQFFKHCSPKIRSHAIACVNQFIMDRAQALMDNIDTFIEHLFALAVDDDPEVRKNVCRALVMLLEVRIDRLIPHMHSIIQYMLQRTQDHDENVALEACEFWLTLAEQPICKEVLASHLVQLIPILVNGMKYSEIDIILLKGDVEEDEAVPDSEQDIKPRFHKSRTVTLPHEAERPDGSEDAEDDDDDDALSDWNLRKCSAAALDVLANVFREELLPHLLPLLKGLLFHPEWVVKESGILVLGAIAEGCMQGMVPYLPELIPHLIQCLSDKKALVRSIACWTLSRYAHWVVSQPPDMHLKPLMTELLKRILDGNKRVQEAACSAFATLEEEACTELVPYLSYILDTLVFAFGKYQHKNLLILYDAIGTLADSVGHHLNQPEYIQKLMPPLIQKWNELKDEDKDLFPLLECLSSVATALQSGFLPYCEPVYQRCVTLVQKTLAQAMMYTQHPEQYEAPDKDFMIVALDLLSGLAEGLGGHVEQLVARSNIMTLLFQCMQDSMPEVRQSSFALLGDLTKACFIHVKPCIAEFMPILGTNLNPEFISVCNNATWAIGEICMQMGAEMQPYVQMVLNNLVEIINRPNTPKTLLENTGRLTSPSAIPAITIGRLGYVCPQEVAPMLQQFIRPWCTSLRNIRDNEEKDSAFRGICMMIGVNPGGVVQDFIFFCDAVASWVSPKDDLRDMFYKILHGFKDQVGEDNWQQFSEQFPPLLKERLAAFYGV
Chain of UniProt Q15642 (Q15642 whole entry, looked up): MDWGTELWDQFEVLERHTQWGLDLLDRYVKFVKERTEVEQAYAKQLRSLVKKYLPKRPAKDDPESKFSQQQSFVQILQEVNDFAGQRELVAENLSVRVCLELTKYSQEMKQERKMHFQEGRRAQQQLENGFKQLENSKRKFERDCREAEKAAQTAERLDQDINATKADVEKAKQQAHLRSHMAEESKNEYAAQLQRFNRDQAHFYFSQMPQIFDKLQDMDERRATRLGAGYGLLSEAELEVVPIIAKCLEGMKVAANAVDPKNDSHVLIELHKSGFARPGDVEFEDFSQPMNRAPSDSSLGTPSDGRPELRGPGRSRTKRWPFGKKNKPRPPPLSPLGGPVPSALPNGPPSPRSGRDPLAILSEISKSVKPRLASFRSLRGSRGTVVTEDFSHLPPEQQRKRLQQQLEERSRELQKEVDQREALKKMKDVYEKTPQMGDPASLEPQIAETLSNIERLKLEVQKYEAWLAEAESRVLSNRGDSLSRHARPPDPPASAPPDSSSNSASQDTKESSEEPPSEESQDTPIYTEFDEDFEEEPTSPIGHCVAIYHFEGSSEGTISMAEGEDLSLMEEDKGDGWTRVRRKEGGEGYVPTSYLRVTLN
Chain of UniProt Q9NQ34 (Q9NQ34 whole entry, looked up): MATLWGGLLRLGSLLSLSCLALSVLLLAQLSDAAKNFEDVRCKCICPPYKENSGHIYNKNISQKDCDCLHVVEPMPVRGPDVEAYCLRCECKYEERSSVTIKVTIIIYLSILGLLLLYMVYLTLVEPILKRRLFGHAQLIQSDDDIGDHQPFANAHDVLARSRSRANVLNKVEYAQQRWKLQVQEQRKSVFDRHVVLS
Chain of UniProt Q8IY95 (Q8IY95 whole entry, looked up): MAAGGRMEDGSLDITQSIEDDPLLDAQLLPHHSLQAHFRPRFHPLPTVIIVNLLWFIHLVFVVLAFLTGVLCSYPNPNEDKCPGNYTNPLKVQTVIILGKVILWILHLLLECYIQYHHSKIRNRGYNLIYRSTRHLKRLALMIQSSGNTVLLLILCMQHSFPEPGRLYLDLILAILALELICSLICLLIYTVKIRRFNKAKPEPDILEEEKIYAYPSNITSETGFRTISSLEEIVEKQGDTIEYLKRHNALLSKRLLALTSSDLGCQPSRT

Target	log2 fold change [1]	log2 fold change (filanesib)	log2 fold change (zotarolimus)	log2 fold change (idasanutlin)	log2 fold change (alisertib)	log2 fold change [2]	log2 fold change (gefitinib)	log2 fold change [3]	log2 fold change (lapatinib)	log2 fold change (pictilisib)
TNPO1 (UniProt Q92973)	-0.008	-0.096	0.012	-0.023	-0.074	-0.156	-0.001	-0.012	-0.005	-0.02
WDHD1 (UniProt O75717)	0.013	-0.003	0.031	0.005	0.036	0.011	0.013	-0.012	0.006	-0.015
TP53BP1 isoform 2 (UniProt Q12888)	0.006	0.059	0.054	0.04	0.046	-0.089	-0.014	-0.041	0.028	0
TMEM179B (UniProt Q7Z7N9)	-0.019	-0.162	-0.205	0.088	-0.007	-0.03	0.039	0.175	0.032	0.036
TNFRSF8 (UniProt P28908)	0.019	0.11	-0.019	0.04	-0.011	0.074	0.067	0	0.003	0.047
TNNC2 (UniProt P02585)	-0.037	0.038	-0.006	0.007	-0.172	0.014	0.008	0.045	-0.027	0.025
TRIM44 (UniProt Q96DX7)	-0.074	0.022	0.005	-0.025	0.008	-0.047	-0.027	-0.033	0.025	0.039
XPO1 (UniProt O14980)	0.074	-0.121	0.004	-0.123	-0.003	0.023	-0.032	0.001	-0.023	-0.071
VPS39 (UniProt Q96JC1)	-0.038	-0.119	0.023	-0.028	-0.012	0.021	0.051	-0.059	-0.012	-0.035
UHRF1BP1L (UniProt A0JNW5)	-0.027	0.038	0.093	-0.073	-0.08	0.179	0.05	0.034	-0.006	-0.046
TMEM192 (UniProt Q8IY95)	-0.036	-0.162	-0.047	0.037	-0.048	-0.009	-0.047	0.099	-0.02	0.038
UBAP1 isoform 4 (UniProt Q9NZ09)	-0.018	0.078	0.045	-0.014	-0.034	-0.017	0.088	-0.018	0.23	-0.005
WDR4 (UniProt P57081)	0.017	-0.022	0.004	-0.096	-0.059	-0.058	-0.01	0.049	0.206	0.131
TRIP10 isoform 2 (UniProt Q15642)	-0.032	-0.213	0.013	0.128	-0.029	0.109	0.062	-0.09	-0.083	0.06
TMEM106B (UniProt Q9NUM4)	0.021	0.06	-0.082	-0.032	-0.012	-0.027	0.04	0.057	-0.005	0.027
TRMT2A (UniProt Q8IZ69)	-0.322 (active)	0.061	0.016	0.04	-0.051	-0.158	-0.006	-0.071	0.016	-0.096
XRCC6 (UniProt P12956)	0.006	-0.021	0.058	-0.059	-0.014	-0.097	-0.01	-0.008	0.013	-0.024
TMEM9B (UniProt Q9NQ34)	0.001	-0.039	0.014	0.036	-0.032	0.011	-0.047	-0.068	-0.118	0.07
UBE2J1 (UniProt Q9Y385)	-0.209	0.119	0.046	-0.12	-0.259	0.232	-0.035	0.241	-0.064	-0.081
TNPO2 (UniProt O14787)	-0.022	-0.005	0.065	-0.194	-0.071	-0.069	0.027	-0.038	-0.048	-0.076
WASH2P (UniProt Q6VEQ5)	0.007	-0.067	-0.029	-0.055	-0.027	0.067	0.001	-0.036	0.016	0.053
UBE4A isoform 2 (UniProt Q14139)	0.037	-0.023	-0.003	0.008	-0.003	-0.024	-0.056	-0.073	0.022	0.016
TNPO3 (UniProt Q9Y5L0)	0.053	-0.094	0.036	-0.074	-0.064	-0.035	-0.012	-0.004	-0.035	0.077
UHRF1BP1 (UniProt Q6BDS2)	-0.025	0.079	0.161	-0.029	-0.033	0.104	0.045	0.037	0.038	0.032
TXNRD1 (UniProt Q16881)	0.018	-0.101	0.006	-0.144	-0.012	-0.023	0.026	0.052	-0.055	0.062
WDR18 (UniProt Q9BV38)	-0.04	0.02	-0.024	0.039	-0.041	0.056	0.024	0.035	0.005	-0.004
WASHC2A (UniProt Q641Q2)	0.007	0.019	-0.053	0.063	-0.065	-0.011	-0.009	-0.005	0.02	0.038
TMEM223 (UniProt A0PJW6)	-0.042	-0.109	0.083	-0.112	-0.046	-0.147	-0.028	0.038	0.018	-0.007
USP14 (UniProt P54578)	0.023	-0.035	0.04	-0.051	-0.057	-0.008	0.007	-0.043	0.031	0.026
